Experimental data reported in PubChem BioAssay (NCATS).
Results filed as inconclusive are left out. The source made the active and inactive calls. Calls follow the shape of the dose curve; as a rule, active = well fitted inhibition curve with a large enough effect; inconclusive = small, poorly fitted or top-dose-only effect; inactive = flat fitted curve, though single readings scatter.

What follows are compounds tested on CRL-7250 (assay: qHTS assay to identify novel small-molecules to repurpose for Merkel cell carcinoma treatment (AID 1296009; also: nearly all actives have a fitted effect of over 60% in size)). Details: MCC and control cell lines, CellTiter-Glo viability, 72 h; series mostly up to 92 µM; activity change, negative = cytotoxicity: at the top concentration.
Outline: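 Cells were treated for 72 hr at 37 degree celsius with compounds in 8- or 11-point dose response. Viability was read by CellTiter-Glo luminescence, normalized to no-cell (cytotoxicity) and DMSO controls.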

| SMILES | outcome |
| --- | --- |
| COC(=O)C(CC1(O)c2ccccc2N2C(=O)C(CC(C)C)NC21)n1cnc2ccccc2c1=O (stereo not given) | inactive [at 17.4 µM] |
| Cc1cc(Cn2cnc3c2CC(C(=O)O)N(C(=O)C(c2ccccc2)c2ccccc2)C3)ccc1N(C)C (stereo not given) | inactive |
| Cc1cc(O)cc(O[C@@H]2O[C@H](CO)[C@@H](O)[C@H](O)[C@H]2O)c1 | inactive |
| CCc1nn(CCO)c(CC)c1Oc1cc(C#N)cc(C#N)c1 | inactive |
| COC(=O)C(CC1(O)c2ccccc2N2C(=O)C(C)(C)N(O)C21)n1cnc2ccccc2c1=O (stereo not given) | inactive [at 17.4 µM] |
